RXFP1 agonist: qHTS Assay for Agonists of the Relaxin Receptor RXFP1 | Relaxin receptor 1 (Homo sapiens), Q9HBX9 | hit rate 0.3% among 370,000 | Potency, µM (titrated, usually from 57.5 µM), for inactives: at the top dose activation, usual class: activators | HEK293T-RXFP1 cAMP TR-FRET, 30 min; response scale: percent of porcine relaxin response, buffer zero; active = well fitted activation curve with a large enough effect; inconclusive = small, poorly fitted or top-dose-only effect; also: potency is read from the fitted curve at half-maximal effect; % is scaled to controls: 0 for no effect and ±100 for the full control effect; nearly all actives have a fitted effect of over 60% in size
Target sequence (Q9HBX9 whole entry, looked up): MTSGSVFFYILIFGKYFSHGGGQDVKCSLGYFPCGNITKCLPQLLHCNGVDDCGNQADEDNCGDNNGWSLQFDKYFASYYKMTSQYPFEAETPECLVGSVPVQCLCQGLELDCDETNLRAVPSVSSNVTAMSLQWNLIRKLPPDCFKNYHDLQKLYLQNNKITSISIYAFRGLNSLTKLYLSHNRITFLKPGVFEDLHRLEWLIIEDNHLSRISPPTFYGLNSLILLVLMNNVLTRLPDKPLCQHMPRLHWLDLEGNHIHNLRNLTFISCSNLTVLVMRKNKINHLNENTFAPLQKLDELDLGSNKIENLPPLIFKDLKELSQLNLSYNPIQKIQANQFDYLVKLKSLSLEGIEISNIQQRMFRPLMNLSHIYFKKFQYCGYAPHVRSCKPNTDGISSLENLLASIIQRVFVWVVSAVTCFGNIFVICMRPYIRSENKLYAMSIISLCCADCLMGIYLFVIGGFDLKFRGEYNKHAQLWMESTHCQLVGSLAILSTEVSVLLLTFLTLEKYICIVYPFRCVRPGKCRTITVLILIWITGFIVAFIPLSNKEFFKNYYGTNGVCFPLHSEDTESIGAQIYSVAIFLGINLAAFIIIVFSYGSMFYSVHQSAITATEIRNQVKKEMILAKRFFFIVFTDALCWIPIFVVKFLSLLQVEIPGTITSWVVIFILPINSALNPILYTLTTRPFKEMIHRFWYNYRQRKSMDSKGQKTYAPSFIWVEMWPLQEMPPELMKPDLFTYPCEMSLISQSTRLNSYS
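Agonist response is measured as cAMP accumulation in an RXFP1-transfected HEK293T line under PDE4 inhibition. Values are scaled between buffer-only and 29 nM porcine relaxin, and EC50s come from standard Hill equation fits.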
gsp ag: qHTS for Agonist of gsp, the Etiologic Mutation Responsible for Fibrous Dysplasia/McCune-Albright Syndrome: qHTS; gsp mutant cells, cAMP HTRF, 30 min; Potency, µM (highest dose often 76.9 µM), without a hit: at the highest dose activation (cAMP increase), usual class: activators; hit rate 0.13% among 340,000; active = well fitted activation curve with a large enough effect; inconclusive = small, poorly fitted or top-dose-only effect, or another doubt; inactive = no such curve, though single readings can be large or run the other way; cell line not stated here;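 also: phosphodiesterase inhibitor Ro 20-1724 added with compounds to block cAMP breakdown; potency is read from the fitted curve at half-maximal effect; nearly all actives have a fitted effect of over 60% in size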
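Cells in DMEM/10% FBS with G418 were pretreated with compounds in DMSO plus […] (300 uM stock) for 30 min at 37C. cAMP was measured by HTRF (cAMP-d2 plus anti-cAMP antibody-K) after 30 min at room temperature.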
gsp antagonist: qHTS for Antagonists of gsp, the Etiologic Mutation Responsible for Fibrous Dysplasia/McCune-Albright Syndrome: qHTS; gsp-mutant cells, cAMP HTRF, 30 min; Potency, µM (doses to about 76.9 µM), inactives show top-dose activity change, negative = inhibition, hits mostly inhibitors; hit rate 0.4% among 340,000; AID 624288, 2012; calls by dose curve; cell line not stated here;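 also: intracellular cAMP measured with PDE inhibitor Ro 20-1724 present during compound exposure; potency is read from the fitted curve at half-maximal effect; % is scaled to controls: 0 for no effect and ±100 for the full control effect; nearly all actives have a fitted effect of over 65% in size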
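Cells in G418 medium, seeded 16-24 h, 37C; buffer exchange to DPBS + 1 mM CaCl2, 0.5 mM MgCl2, 0.05% BSA; cpds in DMSO + […] (300 uM stock), 30 min 37C; HTRF cAMP detection.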
RXFP1 antagonist: qHTS Assay for Antagonists of the Relaxin Receptor RXFP1; Relaxin receptor 1 (Homo sapiens), Q9HBX9; activity change, negative = inhibition, % at 57.5 µM; HEK293-RXFP1, relaxin-stimulated cAMP HTRF, 30 min; stronger effect = lower value; AID 1259400, 2018; hit rate 0.59% among 350,000;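 active = activity change of -60% or lower, but not beyond a set lower limit; inconclusive = change between -60% and -40%, or beyond the set limit; inactive = change above -40%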; also: % is scaled to controls: 0 for no effect and ±100 for the full control effect
* hit, by the source's call; ? = inconclusive; / = no result shown; ! = a repeat was not active; [ ] = remark or other dose. A selection: hits, their analogues and other compounds. The true share with any hit is near 0.9%.

SMILES	RXFP1 agonist	gsp ag	gsp antagonist	RXFP1 antagonist
Cc1cc(=O)n(CC(=O)N2CCN(c3ccccc3F)CC2)c2c1c(C)nn2C	1%	/	/	-10
O=C1C(=O)N(CCCN2CCOCC2)C(c2ccc(Cl)cc2)/C1=C(\O)c1ccc2c(c1)OCCO2 (centres undefined)	?	11µM*	28%	29
CC1C(=O)N2CCCc3cc(S(=O)(=O)NCCc4ccccc4)cc1c32 (centres undefined)	2%	?	-2%	-12
CC1=C(c2ccc(C(C)C)cc2)S(=O)(=O)NC1=NCc1ccc(Cl)cc1	12%	/	/	7
O=C(Nc1c(C(=O)Nc2ccccc2)cnn1-c1ccccc1)c1ccco1	-2%	-35%	-12%	-5
Cc1cccc(CN2CCc3c([nH]c4ccccc34)C2)c1	3%	-3%	2%	?
Cn1c(=O)c2sccc2n2c(CCCC(=O)NCc3cccnc3)nnc12	13µM*	?	20%	26
Cn1c(=O)c2sccc2n2c(CCCC(=O)NCCc3ccc(S(N)(=O)=O)cc3)nnc12	28µM*	52%[15.4 µM]	2%	20
O=C(COC(=O)CCc1nc2ccccc2s1)NC(=O)NCc1ccco1	0%	1%[15.4 µM]	11µM*	-9
CCN(C(=O)c1ccc2c(Cl)c3c(nc2c1)CCC3)c1cccc(C)c1	1%	/	/	/
COc1ccc(C2CC(=O)c3cnc4c(-c5ccccc5)c(C)nn4c3C2)cc1OC (centres undefined)	-1%	/	/	/
COc1ccc(CCC(=O)NCCc2csc(-c3cccc(F)c3)n2)cc1	1%	/	/	-14
O=C(Nc1ccc(F)cc1)Nc1nnc(Cc2ccccc2F)s1	2%	5%[15.4 µM]	3%	-21
Cc1ccc(NC(=O)C2CCCN(c3ncnc4c3nc3n4CCCCC3)C2)cc1F (centres undefined)	3%	/	/	-11
CCN(Cc1ccccc1)c1nc2c(S(=O)(=O)c3ccccc3)nnn2c2ccc(Cl)cc12	5%	/	/	-3
C[C@H]1C[C@H]2[C@@H]3CCC4=CC(=O)C=C[C@]4(C)[C@@]3(Cl)[C@@H](O)C[C@]2(C)[C@@]1(O)C(=O)CO	2%	/	-8%	-70*
COc1cc2c(cc1OC)CN(C(=O)[C@H](C)N[C@@H](CCc1ccccc1)C(=O)O)[C@H](C(=O)O)C2	/	/	/	23
COC(=O)c1cc2c(=O)c3ccccc3oc2nc1C	-2%	-3%[15.4 µM]	26%	-8
COc1ccc2c(C(=S)N(C)CC(=O)O)cccc2c1C(F)(F)F	/	/	/	-3
Cc1cccc(N2CCN(C(=O)CCn3c(=S)[nH]c4cc5c(cc4c3=O)OCO5)CC2C)c1 (centres undefined)	0%	21%	-19%	-77*
COc1ccc(CCN2C(=O)/C(=C\c3ccco3)SC2=S)cc1OC	0%	5%	-4%	-77*
Cc1cccc(C(=O)OC(C)C(=O)NC(=O)NC2CCCCC2)c1O (centres undefined)	1%	?	15%	-11
Cc1cc(C)cc(N2CCn3c2nc2c3c(=O)n(CCCc3ccccc3)c(=O)n2C)c1	18%	/	/	3
Cc1ccc(OC(F)F)c(NC(=O)Nc2cccc(C(F)(F)F)c2)c1	0%	-1%	35µM*	-30
O=C(Nc1ccc(N2CCOCC2)c(Cl)c1)c1ccc2c(c1)OCCO2	0%	-8%	-7%	-6
SMILES	RXFP1 agonist	gsp ag	gsp antagonist	RXFP1 antagonist
NC(=S)n1[nH]c(-c2ccc([N+](=O)[O-])cc2)c(N=Nc2cccc([N+](=O)[O-])c2)c1=O	-2%	-39%	14µM*	-30
Fc1ccc(-n2c(-c3ccc4c(c3)OCO4)n[nH]c2=S)cc1Cl	4%	?	1%	-25
COc1nc(Cl)cn(-c2ccc(C)cc2)c1=O	2%	-17%	11%	-2
C=C(CC)C(=O)c1ccc(OCC(=O)O)c(Cl)c1Cl	-3%	/	?	-71*
CC(=O)c1cc2ccccc2s1	/	/	/	14
CC(C)c1ccc(/C=N/n2c(COc3ccccc3)n[nH]c2=S)cc1	3%	26%	?	-61*
CC(c1ccccc1)N1C(=O)c2ccc(C(=O)Nc3ccc(Br)cc3C(=O)O)cc2C1=O (centres undefined)	-3%	9%	35µM*	-5
COc1ccc2[nH]cc(CCNS(=O)(=O)c3ccc(C)cc3)c2c1	6%	3%	-10%	14
C=CCn1c(O)c(C2=c3ccccc3=NC2=O)c2ccccc21	1%	-28%	11%	-95*
CCOc1cc(CNCCO)cc(Br)c1OCc1ccc(Cl)cc1Cl	2%	18%	6%	-92*
Cc1ccc(CN(Cc2cccn2-c2nnc(N3CCCC3=O)s2)C(=O)Nc2cc(C)cc(C)c2)cc1	25%	/	/	-10
C#Cc1ccc(-c2ccccc2F)cc1	/	/	/	9
Nc1nc(Sc2ccc([N+](=O)[O-])c3nonc23)c2[nH]cnc2n1	/	13µM*	-17%	13
COc1ccc([N+](=O)[O-])cc1NC(=O)COC(=O)Cc1cc(OC)c(OC)c(OC)c1	1%	7%	50µM*	2
NC(=O)c1nsc(C(=O)N(CC(=O)NC2CCCC2)c2ccc(F)c(Cl)c2)c1N	1%	-19%	5%	-65*
CC1(C)N=C(SCc2ccc(F)cc2)c2ccccc2N1	3%	/	/	-8
COc1ccc(/C=C/C(=O)Nc2ccc(C)c(S(=O)(=O)N3CCOCC3)c2)cc1	/	/	32µM*	/
CCOc1cc(N2CCOCC2)c(OCC)cc1NC(=O)c1c(C)noc1C	1%	-11%	35µM*	-14
Cn1c2c(c(=O)n(C)c1=O)C(C(F)(F)F)(C(F)(F)F)N=C(c1ccc(Cl)cc1)N2	0%	-26%	40µM*	-11
O=C1OC(/C(=C\Nc2cc(Cl)ccc2O)[N+](=O)[O-])c2ccccc21 (centres undefined)	0%	19%[15.4 µM]	-24%	-82*
COc1ccc(NC(=O)Nc2ccc3c(c2)N(C)C(=O)CS3)cc1Cl	-3%	-13%	50µM*	?
O=C(COc1ncnc2cc([N+](=O)[O-])ccc12)N(CCc1ccccc1)Cc1ccccc1	10%	?	28µM*	0
COc1ccc(CCC(=O)NCCc2csc(-c3cccc(C)c3)n2)cc1	1%	/	/	-73*
c1coc(-c2ccc3ncnc(NCc4cccs4)c3c2)c1	0%	/	/	/
CC(C)C[C@H](NC(=O)[C@H](Cc1ccccc1)NC(=O)c1cnccn1)B(O)O	/	/	/	9
SMILES	RXFP1 agonist	gsp ag	gsp antagonist	RXFP1 antagonist
Cc1ccc(C)c(N2CCN(C(=O)C3CCN(c4nc5ccc(C)cc5[nH]4)CC3)CC2)c1	4%	/	/	-69*
COc1ccc(C)cc1NC(=O)c1ccc2c(SCC(=O)O)c3c(nc2c1)CCCC3	0%	-26%	-10%	2
COc1ccc(N2CC(NS(=O)(=O)c3cccs3)CC2=O)cc1OC (centres undefined)	-1%	19%[15.4 µM]	5%	-82*
CCOC(=O)c1cnn(-c2ccc(OC)cc2)c1C1CCN(C(=O)OC(C)(C)C)CC1	2%	/	/	/
N#Cc1nc(COc2ccc(-c3ccccc3)cc2)oc1NCCCN1CCOCC1	1%	0%	2%	-62*
CC(=O)Nc1ccc(NC(=O)c2nc(S(=O)(=O)Cc3ccccc3)ncc2Cl)cc1	-3%	-7%	-3%	?
Cc1ccc(C(=O)c2coc3cc([N+](=O)[O-])c(O)c([N+](=O)[O-])c23)cc1	-2%	-68%	35µM*	-6

Screening results (PubChem BioAssay)
